Records with an inconclusive call do not appear. The source made the active and inactive calls. Calls come from the whole dose curve; as a rule, active = well fitted curve in the direction sought with a large enough effect; inconclusive = small, poorly fitted or top-dose-only effect, or another doubt; inactive = no such curve, though single readings can be large; an effect the other way counts as inactive or inconclusive.
Experiments:
[1] = Quantitative highthroughput screen to assess conditional lethalithy of NOMO1 cells grown in RPMI1640 with untreated serum (RPMI+s) (AID 1963876); note: nearly all actives have a fitted effect of over 35% in size; note: potency is the fitted concentration of half-maximal effect;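 for viability: 100% = DMSO wells and 0% = empty wells without cells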
In short: (§1)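 Each medium arm—HPLM with 10% dialyzed FBS, or RPMI1640 with 5 mM glucose and 10% untreated or dialyzed FBS—was screened against an 11-point, 3-fold compound titration for 48 h at 37 °C, with CellTiter-Glo luminescence as endpoint.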

[2] = Quantitative highthroughput screen to assess conditional lethalithy of NOMO1 cells grown in RPMI1640 with dialyzed fetal bovine serum (RPMI+ds) (AID 1963877); note: nearly all actives have a fitted effect of over 30% in size; note: potency is the fitted concentration of half-maximal effect;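 for viability: series mostly up to about 46 µM; 100% = DMSO control wells and 0% = empty wells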
In short: as §1

[3] = Quantitative highthroughput screen to assess conditional lethalithy of SEM cells grown in Human Plasma-Like Medium with dialyzed fetal bovine serum (HPLM+ds) (AID 1963882); note: series mostly up to about 46 µM; nearly all actives have a fitted effect of over 35% in size
In short: as §1

[4] = Cellular viability qHTS for adrenocortical cancer (ACC) cell line NCI-H295R (AID 1963990); note: nearly all actives have a fitted effect of over 60% in size; note: potency is the fitted concentration of half-maximal effect
In short: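 Luminescent ATP read-out (CellTiter-Glo, 20 min RT) after 48 h drug exposure of NCI-H295R cells; a titration up to 46 uM final. Data normalized to doxorubicin (100% inhibition) and DMSO (0%); 4-parameter fit gives IC50, max response.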

[5] = Quantitative highthroughput screen to assess conditional lethalithy of NOMO1 cells grown in Human Plasma-Like Medium with dialyzed fetal bovine serum (HPLM+ds) (AID 1963878);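 note: 100% = DMSO wells and 0% = empty wells on each plate; nearly all actives have a fitted effect of over 35% in size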
In short: as §1

[6] = Quantitative highthroughput screen to assess conditional lethalithy of P12 Ichikawa cells grown in Human Plasma-Like Medium with dialyzed fetal bovine serum (HPLM+ds) (AID 1963879); conditions: Potency: viability; note: series mostly up to about 46 µM; nearly all actives have a fitted effect of over 35% in size
In short: as §1

[7] = Quantitative highthroughput screen to assess conditional lethalithy of P12 Ichikawa cells grown in RPMI1640 with dialyzed fetal bovine serum (RPMI+ds) (AID 1963880); conditions: Potency: P12-Ichikawa viability
In short: as §1

[8] = Quantitative highthroughput screen to assess conditional lethalithy of P12 Ichikawa cells grown in RPMI1640 with untreated serum (RPMI+s) (AID 1963881); conditions: Potency: viability
In short: as §1

[9] = Quantitative highthroughput screen to assess conditional lethalithy of SEM cells grown in RPMI1640 with unreated serum (RPMI+s) (AID 1963883); note: nearly all actives have a fitted effect of over 35% in size; note: potency is the fitted concentration of half-maximal effect;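 for viability: 100% = DMSO wells and 0% = empty wells without cells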
In short: as §1

[10] = Quantitative highthroughput screen to assess conditional lethalithy of SEM cells grown in RPMI1640 with dialyzed fetal bovine serum (RPMI+ds) (AID 1963884); note: nearly all actives have a fitted effect of over 35% in size; note: potency is the fitted concentration of half-maximal effect;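 for viability: series mostly up to about 46 µM; 100% = DMSO control wells and 0% = empty wells without cells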
In short: as §1

[11] = Cellular viability qHTS for adrenocortical cancer (ACC) cell line SW-13 (AID 1963989); conditions: SW-13 ACC cells viability, CellTiter-Glo, 48 h; activity (max response): stronger effect = lower value;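 note: cells grown in serum-free medium with ITS supplement; % is set by controls: 0 for no effect and ±100 for the full control effect; nearly all actives have a fitted effect of over 65% in size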
In short: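 SW-13 cells in ITS-supplemented serum-free DMEM were plated overnight, then exposed for 48 h at 37C to compound titrations (up to 46 uM final). Viability was read by CellTiter-Glo luminescence; four-parameter logistic fits gave IC50 and efficacy.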

Nc1nc2ccc(OC(F)(F)F)cc2s1
inactive: Potency [1] | Potency [2] | Potency [3]
active: Potency [4] 20 µM

C[C@H]1C[C@@H]2[C@@H]([C@@H](O)C[C@@]3(C)[C@H]2CC[C@]3(O)C(=O)CO)[C@@]2(C)C=CC(=O)C=C12
inactive: Potency [1] | Potency [5]

O=C(O)C1=NC(C(=O)O)CC(C=CN2c3cc(O)c(OC4OC(CO)C(O)C(O)C4O)cc3CC2C(=O)O)=C1 (centres undefined)
inactive: Potency [1] | Potency [5] | Potency [6] | Potency [7] | Potency [8] | Potency [3] | Potency [9] | Potency [10]

CCOc1ccc(Cc2cc([C@@H]3O[C@H](CO)[C@@H](O)[C@H](O)[C@@H]3O)ccc2Cl)cc1
inactive: Potency [1] | Potency [5] | Potency [6] | Potency [7] | Potency [8] | Potency [3] | Potency [9] | Potency [10]

COC(=O)C[C@](O)(CCCC(C)(C)O)C(=O)O[C@@H]1C(OC)=C[C@]23CCCN2CCc2cc4c(cc2[C@H]13)OCO4
inactive: Potency [1] | Potency [5] | Potency [6] | Potency [7] | Potency [8] | Potency [3] | Potency [9] | Potency [10] | activity (max response) [11] -15.2% | Potency [4]

Cc1ccc([C@@H]2O[C@H](CO)[C@@H](O)[C@H](O)[C@@H]2O)cc1Cc1ccc(-c2ccc(F)cc2)s1
inactive: Potency [1] | Potency [2] | Potency [3]

COc1cc(C=CC(=O)O)ccc1O
inactive: Potency [1] | Potency [5] | Potency [6] | Potency [7] | Potency [8] | Potency [3] | Potency [9]

O=C(CCCN1CCC(O)(c2ccc(Cl)cc2)CC1)c1ccc(F)cc1
inactive: Potency [1] | Potency [5] | Potency [6] | Potency [7] | Potency [8] | Potency [3] | Potency [9] | Potency [10]

O=C(O)c1ccc(O)c2ncc(N3CCOCC3)cc12
inactive: Potency [1] | Potency [2] | activity (max response) [11] -5.09% | Potency [4]

O=C(O)[C@H](Cc1c[nH]c2ccccc12)N1C(=O)c2ccccc2C1=O
inactive: Potency [1] | Potency [5] | Potency [6] | Potency [7] | Potency [8] | Potency [3] | activity (max response) [11] -15.6% | Potency [4]

CC(=O)O[C@@]12CO[C@H]1C[C@H](O)[C@@]1(C)C(=O)[C@H](O)C3=C(C)[C@@H](OC(=O)C(O)[C@@H](NC(=O)OC(C)(C)C)c4ccccc4)C[C@@](O)([C@@H](OC(=O)c4ccccc4)[C@@H]21)C3(C)C (some centres undefined)
inactive: Potency [1] | Potency [2] | Potency [3] | Potency [9] | Potency [10]

CN1[C@H]2CC[C@H]1CC(OC(=O)c1c[nH]c3ccccc13)C2 (some centres undefined)
inactive: Potency [1] | Potency [5] | Potency [6] | Potency [7] | Potency [8] | Potency [3] | Potency [9] | Potency [10]

CC[C@H]1OC(=O)[C@H](C)[C@@H](O[C@H]2C[C@@](C)(OC)[C@@H](O)[C@H](C)O2)[C@H](C)[C@@H](O[C@@H]2O[C@H](C)C[C@H](N(C)C)[C@@H]2O)[C@](C)(O)C[C@@H](C)CN(C)[C@H](C)[C@@H](O)[C@]1(C)O
inactive: Potency [1] | Potency [5]

CCC(=O)O[C@]1(C(=O)CO)CC[C@H]2[C@@H]3CCC4=CC(=O)CC[C@]4(C)[C@@H]3CC[C@@]21C
inactive: Potency [1]
active: Potency [2] 10.5 µM | Potency [10] 1.18 µM

CN1CC(=O)N2C(Cc3c([nH]c4ccccc34)[C@H]2c2ccc3c(c2)OCO3)C1=O (some centres undefined)
inactive: Potency [1] | Potency [5] | Potency [6] | Potency [7] | Potency [8] | Potency [3] | Potency [9]

CCCCC(C=O)NC(=O)C(CC(C)C)NC(=O)OCc1ccccc1 (centres undefined)
inactive: Potency [1] | Potency [5] | Potency [6]

O=c1ccn([C@@H]2O[C@H](CO)[C@H](O)[C@H]2O)c(=O)[nH]1
inactive: Potency [1] | Potency [5] | Potency [6] | Potency [7] | Potency [8] | Potency [3] | Potency [9]

CC(=O)N1CCN(c2ccc(OC[C@H]3CO[C@](Cn4ccnc4)(c4ccc(Cl)cc4Cl)O3)cc2)CC1
inactive: Potency [1] | Potency [5]

CCN1CCN(C(=O)N[C@H](C(=O)N[C@@H]2C(=O)N3C(C(=O)O)=C(CSc4nnnn4C)CS[C@@H]23)c2ccc(O)cc2)C(=O)C1=O
inactive: Potency [1] | Potency [5] | Potency [6] | Potency [7] | Potency [8] | Potency [3] | Potency [9] | Potency [10]

Cc1cccc(C=NNc2cc(N3CCOCC3)nc(OCCc3ccccn3)n2)c1
active: Potency [1] 2.09 µM | Potency [2] 1.05 µM | Potency [9] 11.8 µM | Potency [10] 14.8 µM

Cc1cccc(-c2[nH]ncc2-c2ccc3ncccc3n2)n1
active: Potency [2] 18.7 µM
inactive: Potency [1] | activity (max response) [11] 4.45% | Potency [4]

CC1(C)O[C@@H]2C[C@H]3[C@@H]4CCC5=CC(=O)C=C[C@]5(C)[C@@H]4[C@@H](O)C[C@]3(C)[C@]2(C(=O)CO)O1
inactive: Potency [1] | Potency [2] | activity (max response) [11] -5.21% | Potency [4]

Reference: PubChem BioAssay (NCATS)
